From PubChem BioAssay AID1159580 (chemical genetic matrix, 2015)
In all, about 5,500 compounds went through this assay and about 2,000 (36%) were called active. Not shown: some 18% with an inconclusive outcome. Rule as the data show it: active = normalized growth mostly below about 0.91 (no sharp cut-off); inconclusive = no clear call, values can overlap the other calls; inactive = mostly above about 0.92. Some of the results follow.

Assay: chemical genetic growth profiling, strain panel (AID 1159580);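 also: tested at 20 µM; growth read once vehicle control cultures reached saturation at 30 °C; 1 = growth at the plate median or of vehicle wells; lower values mean less growth of the strain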
Conditions: growth OD

Measured: normalized growth

C=C1C2CCC3(C)C(c4ccoc4)OC(=O)CC13OC1CC(OC(C)=O)C(C)(C)C(CC(=O)OC)C12C (configuration not stated)
active: S. cerevisiae deletion strains, locus YKL068W, active compounds read low 1.17 [resistant] | S. cerevisiae deletion strains, locus YKL085W, strain MDH1 (second series), active compounds read low 1.08 [resistant] | S. cerevisiae deletion strains, locus YKL085W, strain MDH1, active compounds read low 1.08 [resistant]
inactive: S. cerevisiae deletion strains, locus YAL021C, strain ccr4, active compounds read low 1.02 | S. cerevisiae deletion strains, locus YAL026C, strain drs2, active compounds read low 1.01 | S. cerevisiae deletion strains, locus YAL030W, strain snc1, active compounds read low 1 | S. cerevisiae deletion strains, locus YBL061C, strain skt5, active compounds read low 0.993 | S. cerevisiae deletion strains, locus YBR009C, strain hhf1, active compounds read low 1 | S. cerevisiae deletion strains, locus YBR021W, strain FUR4, active compounds read low 1 | S. cerevisiae deletion strains, locus YBR023C, strain chs3, active compounds read low 1 | S. cerevisiae deletion strains, locus YBR171W, strain sec66, active compounds read low 1.01 | S. cerevisiae deletion strains, locus YBR229C, strain ROT2, active compounds read low 1 | S. cerevisiae deletion strains, locus YBR231C, strain swc5, active compounds read low 1.02 | S. cerevisiae deletion strains, locus YBR279W, strain paf1, active compounds read low 1.01 | S. cerevisiae deletion strains, locus YCL011C, strain gbp2, active compounds read low 1 | S. cerevisiae deletion strains, locus YCL016C, strain dcc1, active compounds read low 1 | S. cerevisiae deletion strains, locus YCL029C, strain bik1, active compounds read low 0.995 | S. cerevisiae deletion strains, locus YCL061C, strain MRC1, active compounds read low 1.01 | S. cerevisiae deletion strains, locus YCL069W, strain vba3, active compounds read low 1 | S. cerevisiae deletion strains, locus YCR088W, strain abp1, active compounds read low 1.01 | S. cerevisiae deletion strains, locus YDL005C, strain med2, active compounds read low 0.985 | S. cerevisiae deletion strains, locus YDL035C, strain GPR1, active compounds read low 0.993 | S. cerevisiae deletion strains, locus YDL040C, strain nat1, active compounds read low 1.01 | S. cerevisiae deletion strains, locus YDL074C, strain BRE1, active compounds read low 1.02 | S. cerevisiae deletion strains, locus YDL101C, strain DUN1, active compounds read low 1 | S. cerevisiae deletion strains, locus YDL185W, strain tfp1, active compounds read low 0.999 | S. cerevisiae deletion strains, locus YDL192W, strain arf1, active compounds read low 0.985 | S. cerevisiae deletion strains, locus YDR001C, strain nth1, active compounds read low 1.01 | S. cerevisiae deletion strains, locus YDR069C, strain doa4, active compounds read low 1.01 | S. cerevisiae deletion strains, locus YDR101C, strain arx1, active compounds read low 1.05 | S. cerevisiae deletion strains, locus YDR137W, strain rgp1, active compounds read low 0.899 | S. cerevisiae deletion strains, locus YDR159W, strain sac3, active compounds read low 1.03 | S. cerevisiae deletion strains, locus YDR162C, strain NBP2, active compounds read low 0.991 | S. cerevisiae deletion strains, locus YDR195W, strain ref2 1 | S. cerevisiae deletion strains, locus YDR297W, strain sur2, active compounds read low 1.02 | S. cerevisiae deletion strains, locus YDR318W, strain mcm21, active compounds read low 0.992 | S. cerevisiae deletion strains, locus YDR334W, strain swr1, active compounds read low 1.03 | S. cerevisiae deletion strains, locus YDR335W, strain msn5, active compounds read low 1 | S. cerevisiae deletion strains, locus YDR388W, active compounds read low 1 | S. cerevisiae deletion strains, locus YDR392W, strain spt3, active compounds read low 1.01 | S. cerevisiae deletion strains, locus YDR502C, strain sam2, active compounds read low 0.994 | S. cerevisiae deletion strains, locus YEL003W, strain gim4, active compounds read low 1.01 | S. cerevisiae deletion strains, locus YEL037C, strain rad23, active compounds read low 1.02 | S. cerevisiae deletion strains, locus YEL061C, strain CIN8 (second series), active compounds read low 1.01 | S. cerevisiae deletion strains, locus YEL061C, strain CIN8, active compounds read low 1 | S. cerevisiae deletion strains, locus YER015W, strain faa2, active compounds read low 1.01 | S. cerevisiae deletion strains, locus YER016W, strain bim1, active compounds read low 1.01 | S. cerevisiae deletion strains, locus YER110C, active compounds read low 0.99 | S. cerevisiae deletion strains, locus YER111C, strain swi4, active compounds read low 0.988 | S. cerevisiae deletion strains, locus YER155C, strain BEM2 (second series), active compounds read low 1.02 | S. cerevisiae deletion strains, locus YER155C, strain BEM2, active compounds read low 1.01 | S. cerevisiae deletion strains, locus YER167W, strain BCK2, active compounds read low 1.01 | S. cerevisiae deletion strains, locus YFR010W, strain ubp6, active compounds read low 1.01 | S. cerevisiae deletion strains, locus YGL078C, strain dbp3, active compounds read low 1.01 | S. cerevisiae deletion strains, locus YGL086W, strain mad1, active compounds read low 0.998 | S. cerevisiae deletion strains, locus YGL167C, strain pmr1, active compounds read low 1.01 | S. cerevisiae deletion strains, locus YGL173C, strain kem1, active compounds read low 0.998 | S. cerevisiae deletion strains, locus YGL227W, strain vid30, active compounds read low 1 | S. cerevisiae deletion strains, locus YGL240W, strain doc1, active compounds read low 0.991 | S. cerevisiae deletion strains, locus YGL248W, strain PDE1, active compounds read low 0.993 | S. cerevisiae deletion strains, locus YGL253W, strain hxk2, active compounds read low 0.981 | S. cerevisiae deletion strains, locus YGR135W, strain pre9, active compounds read low 0.983 | S. cerevisiae deletion strains, locus YGR252W, strain gcn5, active compounds read low 0.923 | S. cerevisiae deletion strains, locus YHR013C, strain ard1, active compounds read low 1.01 | S. cerevisiae deletion strains, locus YHR027C, strain rpn1, active compounds read low 1.02 | S. cerevisiae deletion strains, locus YHR030C, strain SLT2, active compounds read low 1.01 | S. cerevisiae deletion strains, locus YHR079C, strain IRE1 (second series), active compounds read low 1 | S. cerevisiae deletion strains, locus YHR094C, strain hxt1, active compounds read low 0.999 | S. cerevisiae deletion strains, locus YHR129C, strain ARP1, active compounds read low 1.01 | S. cerevisiae deletion strains, locus YHR142W, strain chs7, active compounds read low 0.99 | S. cerevisiae deletion strains, locus YHR200W, strain rpn10, active compounds read low 1 | S. cerevisiae deletion strains, locus YIL066C, strain RNR3, active compounds read low 1.01 | S. cerevisiae deletion strains, locus YIL073C, strain SPO22, active compounds read low 0.973 | S. cerevisiae deletion strains, locus YIL125W, strain kgd1, active compounds read low 0.998 | S. cerevisiae deletion strains, locus YIR030C, strain dcg1, active compounds read low 0.998 | S. cerevisiae deletion strains, locus YJL092W, strain hpr5, active compounds read low 1.02 | S. cerevisiae deletion strains, locus YJL095W, strain BCK1 (second series), active compounds read low 1.02 | S. cerevisiae deletion strains, locus YJL095W, strain BCK1, active compounds read low 1.01 | S. cerevisiae deletion strains, locus YJL115W, strain asf1, active compounds read low 1.01 | S. cerevisiae deletion strains, locus YJL129C, strain trk1, active compounds read low 0.969 | S. cerevisiae deletion strains, locus YJL134W, strain LCB3, active compounds read low 1.01 | S. cerevisiae deletion strains, locus YJL154C, strain vps35, active compounds read low 1.03 | S. cerevisiae deletion strains, locus YJL164C, strain tpk1, active compounds read low 0.997 | S. cerevisiae deletion strains, locus YJL166W, strain qcr8, active compounds read low 1.02 | S. cerevisiae deletion strains, locus YJL168C, strain set2, active compounds read low 0.998 | S. cerevisiae deletion strains, locus YJL187C, strain SWE1 (second series), active compounds read low 1 | S. cerevisiae deletion strains, locus YJR043C, strain POL32, active compounds read low 1.02 | S. cerevisiae deletion strains, locus YKL160W, strain elf1, active compounds read low 1.01 | S. cerevisiae deletion strains, locus YKR001C, strain vps1, active compounds read low 1.02 | S. cerevisiae deletion strains, locus YKR026C, strain gcn3, active compounds read low 1 | S. cerevisiae deletion strains, locus YKR091W, strain srl3, active compounds read low 1 | S. cerevisiae deletion strains, locus YLL001W, strain dnm1, active compounds read low 1.01 | S. cerevisiae deletion strains, locus YLL026W, active compounds read low 1 | S. cerevisiae deletion strains, locus YLL041C, strain sdh2, active compounds read low 1 | S. cerevisiae deletion strains, locus YLR027C, strain aat2, active compounds read low 0.991 | S. cerevisiae deletion strains, locus YLR039C, strain RIC1, active compounds read low 0.988 | S. cerevisiae deletion strains, locus YLR058C, strain SHM2, active compounds read low 1 | S. cerevisiae deletion strains, locus YLR102C, strain apc9, active compounds read low 1.01 | S. cerevisiae deletion strains, locus YLR221C, strain rsa3, active compounds read low 0.995 | S. cerevisiae deletion strains, locus YLR258W, strain gsy2, active compounds read low 0.994 | S. cerevisiae deletion strains, locus YLR262C, strain YPT6 (second series), active compounds read low 0.972 | S. cerevisiae deletion strains, locus YLR262C, strain YPT6, active compounds read low 0.933 | S. cerevisiae deletion strains, locus YLR268W, strain sec22, active compounds read low 0.984 | S. cerevisiae deletion strains, locus YLR320W, strain mms22, active compounds read low 1.01 | S. cerevisiae deletion strains, locus YLR342W, strain FKS1, active compounds read low 0.992 | S. cerevisiae deletion strains, locus YLR357W, strain rsc2, active compounds read low 1.02 | S. cerevisiae deletion strains, locus YLR370C, strain arc18, active compounds read low 0.998 | S. cerevisiae deletion strains, locus YLR371W, strain rom2, active compounds read low 1.01 | S. cerevisiae deletion strains, locus YLR384C, strain iki3, active compounds read low 1.01 | S. cerevisiae deletion strains, locus YLR418C, strain cdc73, active compounds read low 0.983 | S. cerevisiae deletion strains, locus YML016C, strain PPZ1, active compounds read low 1.03 | S. cerevisiae deletion strains, locus YML032C, strain rad52, active compounds read low 0.999 | S. cerevisiae deletion strains, locus YML120C, strain ndi1, active compounds read low 1.01 | S. cerevisiae deletion strains, locus YML124C, strain tub3, active compounds read low 0.993 | S. cerevisiae deletion strains, locus YMR058W, strain fet3, active compounds read low 1.02 | S. cerevisiae deletion strains, locus YMR078C, strain ctf18, active compounds read low 0.988 | S. cerevisiae deletion strains, locus YMR125W, strain sto1, active compounds read low 1.01 | S. cerevisiae deletion strains, locus YMR129W, active compounds read low 1 | S. cerevisiae deletion strains, locus YMR205C, strain PFK2, active compounds read low 0.97 | S. cerevisiae deletion strains, locus YMR223W, strain ubp8, active compounds read low 0.991 | S. cerevisiae deletion strains, locus YMR231W, strain pep5, active compounds read low 1 | S. cerevisiae deletion strains, locus YMR307W, strain GAS1, active compounds read low 1.03 | S. cerevisiae deletion strains, locus YNL067W, strain RPL9B, active compounds read low 0.998 | S. cerevisiae deletion strains, locus YNL071W, strain lat1, active compounds read low 1.01 | S. cerevisiae deletion strains, locus YNL153C, strain GIM3, active compounds read low 1.02 | S. cerevisiae deletion strains, locus YNL209W, strain ssb2, active compounds read low 1.02 | S. cerevisiae deletion strains, locus YNL233W, strain BNI4, active compounds read low 1 | S. cerevisiae deletion strains, locus YNL248C, strain rpa49, active compounds read low 1.02 | S. cerevisiae deletion strains, locus YNL250W, strain rad50, active compounds read low 0.982 | S. cerevisiae deletion strains, locus YNL271C, strain bni1, active compounds read low 1 | S. cerevisiae deletion strains, locus YNL298W, strain CLA4, active compounds read low 0.997 | S. cerevisiae deletion strains, locus YNL307C, strain MCK1, active compounds read low 0.999 | S. cerevisiae deletion strains, locus YNL322C, strain KRE1 (second series), active compounds read low 1.02 | S. cerevisiae deletion strains, locus YNR049C, strain mso1, active compounds read low 1.02 | S. cerevisiae deletion strains, locus YNR052C, strain pop2, active compounds read low 1.01 | S. cerevisiae deletion strains, locus YOL006C, strain TOP1, active compounds read low 0.984 | S. cerevisiae deletion strains, locus YOL012C, strain htz1 1.69 | S. cerevisiae deletion strains, locus YOL147C, strain pex11, active compounds read low 0.999 | S. cerevisiae deletion strains, locus YOR001W, strain rrp6, active compounds read low 1.03 | S. cerevisiae deletion strains, locus YOR061W, strain CKA2, active compounds read low 1.01 | S. cerevisiae deletion strains, locus YOR069W, strain VPS5, active compounds read low 1.01 | S. cerevisiae deletion strains, locus YOR070C, strain gyp1, active compounds read low 1.02 | S. cerevisiae deletion strains, locus YOR080W, strain dia2, active compounds read low 1.01 | S. cerevisiae deletion strains, locus YOR083W, strain WHI5, active compounds read low 1 | S. cerevisiae deletion strains, locus YOR106W, strain vam3, active compounds read low 0.999 | S. cerevisiae deletion strains, locus YOR136W, strain idh2, active compounds read low 0.989 | S. cerevisiae deletion strains, locus YOR144C, strain elg1, active compounds read low 1 | S. cerevisiae deletion strains, locus YOR184W, strain ser1, active compounds read low 1 | S. cerevisiae deletion strains, locus YOR265W, strain rbl2, active compounds read low 1.01 | S. cerevisiae deletion strains, locus YOR270C, strain vph1, active compounds read low 0.951 | S. cerevisiae deletion strains, locus YOR290C, strain snf2, active compounds read low 0.996 | S. cerevisiae deletion strains, locus YOR316C, strain cot1, active compounds read low 1.01 | S. cerevisiae deletion strains, locus YPL051W, strain arl3, active compounds read low 1.01 | S. cerevisiae deletion strains, locus YPL078C, strain atp4, active compounds read low 1 | S. cerevisiae deletion strains, locus YPL106C, strain sse1, active compounds read low 0.989 | S. cerevisiae deletion strains, locus YPL240C, strain hsp82, active compounds read low 1.02 | S. cerevisiae deletion strains, locus YPR119W, strain clb2, active compounds read low 0.998 | S. cerevisiae deletion strains, locus YPR141C, strain kar3, active compounds read low 1.01 | S. cerevisiae deletion strains, locus YPR163C, strain tif3, active compounds read low 0.991 | S. cerevisiae deletion strains, locus YPR167C, strain met16, active compounds read low 1 | S. cerevisiae deletion strains, strain wtn01, active compounds read low 0.983 | S. cerevisiae strains, strain wild type, active compounds read low 1.01
